# Bioassay records (PubChem)
# TRHR PAM – allosteric enhancers of human TRH receptor; actives 0.66% (n = 360,000); TRHR cells, fluo-8 calcium fluorescence, EC20 TRH enhancement; AID 493056; P34981; enhancement, % at 2 µM; in the data active = enhancement above about 30%; also: 0% is about no effect
# Target sequence (P34981 whole entry, looked up): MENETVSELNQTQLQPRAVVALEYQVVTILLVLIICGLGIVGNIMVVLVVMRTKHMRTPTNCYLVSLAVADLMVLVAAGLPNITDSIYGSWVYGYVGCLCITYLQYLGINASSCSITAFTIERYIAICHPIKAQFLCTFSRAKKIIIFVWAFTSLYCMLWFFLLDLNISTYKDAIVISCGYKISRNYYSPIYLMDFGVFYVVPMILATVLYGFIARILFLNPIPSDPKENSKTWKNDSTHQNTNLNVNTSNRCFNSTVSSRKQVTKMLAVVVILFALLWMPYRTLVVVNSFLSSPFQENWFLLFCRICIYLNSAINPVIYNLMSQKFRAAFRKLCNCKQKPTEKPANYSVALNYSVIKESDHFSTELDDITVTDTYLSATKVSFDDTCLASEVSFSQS
#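 TRHR-expressing cells loaded with fluo-8 calcium dye were read kinetically (ex 480/em 530) during compound addition, then stimulated with an EC20 of TRH (10 nM final). Enhancement of the Gq-mediated intracellular calcium response was scored.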
# D1 ag – activates the human D1 dopamine receptor. P21728. AID 504660. activation, % at 2 µM. actives 1% (n = 360,000). HEK293 T-REx D1 cells, calcium flux, agonist mode; also: 0% is about no effect
#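 Agonism was scored from calcium flux recorded over 180 s (1 read/s) after pintool compound addition, following a 10-cycle baseline. Cells were inducible force-coupled HEK293 TREx D1, plated overnight at 30 C and loaded with no-wash calcium dye.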
# D1 antag – human D1 dopamine receptor antagonism | P21728 | HEK293 TREx D1 cells, calcium flux, dopamine EC80; hits give low values | activity change, negative = inhibition, % at 10 µM | actives 3.2% (n = 360,000); in the data active = activity change below about -30%; also: % is scaled to controls: 0 for no effect and ±100 for the full control effect
#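 Inducible Hek293 Trex D1 cells (tetracycline, overnight, 30 C). Calcium dye 30–90 min RT. Antagonist mode: EC80 dopamine added after 180 s compound read.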
# D1 PAM – human D1 dopamine receptor positive modulation | P21728 | HEK293 TREx D1 cells, calcium flux, dopamine EC20 potentiation | potentiation, % at 10 µM | actives 0.036% (n = 360,000) | AID 504651; in the data active = potentiation above about 30%; also: 0% is about no effect
# TRHR agonist – TRH receptor (human) agonism; P34981; TRHR cells, calcium flux fluo-8, FDSS agonist mode; activation, % at 2 µM; actives 0.18% (n = 360,000); AID 493084; also: 0% is about no effect
#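 Fluo-8-loaded TRHR cells; 10 s baseline, compound added, kinetic Ca2+ fluorescence read 1/s, agonist mode.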
# * hit, by the source's call; . = no result given; ! = a repeat was not active. This is a sample that favours compounds with a hit; in the whole collection about 4.7% have one here. Rule as the data show it, unless noted: active = activation above about 30%; inactive = the rest.
SMILES,TRHR PAM,D1 ag,D1 antag,D1 PAM,TRHR agonist
CC(C)CCNC(=O)C1CCC(Cn2c(=O)c3sccc3n(CC(=O)NC(C)C)c2=O)CC1 (configuration not stated),6,1,3,2,0
Cc1nc2sc3c(c2c(=O)[nH]1)CCC3,9,1,23,-1,1
COc1ccc(NC(=O)CN2CCN(C(=O)C3CCCO3)CC2)c(OC)c1 (configuration not stated),15,50*,4,3,0
CC(=O)c1cc(-c2ccc(F)cc2)n(CCC(=O)Nc2nc3c(C)cccc3s2)c1C,2,1,-7,-2,0
CCOC(=O)c1sc2ccccc2c1S(=O)(=O)N1CCN(c2cccc(C)c2)C(C)C1 (configuration not stated),-7,0,7,-5,0
Cc1ccc(NC(=O)CCNS(=O)(=O)c2ccc(Br)s2)cc1,4,0,7,6,-1
CCOc1ccc(CCNC(=O)CN2C(=O)NC3(CCCC3)C2=O)cc1OCC,-5,2,-39*,-7,1
Cc1cc(N2CCN(C)CC2)nc2ccc(NC(=O)c3ccc(C(C)(C)C)cc3)cc12,13,20,-75*,0,0
O=c1cc(N2CCCC2)c2ccccc2o1,35*,1,3,-5,0
COc1ccc(N(Cc2cccs2)C(=O)c2ccc(C(C)(C)C)cc2)cc1,0,14,2,-1,2
CCCCOc1ccc(C(=O)CCN2CCOCC2)cc1,0,10,-34*,-8,-1
c1ccc(-c2nc(NCCCN3CCOCC3)c3ccccc3n2)cc1,-2,4,8,-9,0
Cc1cc(C)cc(NC(=O)CCCCCN2C(=O)[C@@H]3Cc4ccccc4CN3C2=O)c1,12,0,-40*,-4,1
Cc1nn2c(-c3cccc(NC(=O)c4ccco4)c3)nnc2c2ccccc12,13,0,3,2,-1
Cc1cc(C)nc(NC(=NCCc2c[nH]c3ccc(Cl)cc23)NC(=O)c2ccccc2C)n1,-9,-1,1,-2,2
Cc1ccc(Cl)cc1NC(=O)N1CCN(C)c2ncccc21,2,4,-4,0,2
CC(=O)c1ccc(NC(=O)C2(c3ccccc3)CC2(Cl)Cl)cc1 (configuration not stated),2,38*,5,0,6
O=C(/C=C/c1cccc(F)c1)NC1CCN(Cc2ccccc2)CC1,-5,10,-45*,.,0
O=C(O)c1ccccc1-c1ccccc1C(=O)Nc1ccc(-c2nc3cc(Cl)ccc3o2)cc1,1,7,-30*,-4,1
CCCN(CCC)CCCNC(=O)c1cc2c(=O)n(C)c3ccccc3c2s1,14,3,-1,-2,-1
CCOc1ccc(NS(=O)(=O)c2ccc3c(c2)N(C(C)=O)CC3)cc1,13,8,-32*,-5,1
CC(=O)c1ccc(NC(=O)COc2ccccc2C(=O)Nc2ccc(C)cn2)cc1,2,-2,.,-4,-1
Cc1nc(Nc2ccccc2)sc1C(=O)c1ccc(F)cc1,1,0,-6,-3,0
CCn1c(N2CCN(C(=O)NC3CCCCC3)CC2)nc2ccccc21,-7,-1,2,-1,0
COc1ccc(NS(=O)(=O)c2cccc(C(=O)N3CCN(Cc4ccc5c(c4)OCO5)CC3)c2)cc1,-1,6,-61*,-9,0
CCOc1cc(/C=N\NC(=O)c2ccc(NC(=O)CC)cc2)ccc1OC(=O)c1ccccc1,4,5,-57*,-11,0
Cn1c(=O)cc(Nc2ccccc2)[nH]c1=O,24,3,13,-3,1
CCOC(=O)Cn1c(=O)n(C2CCCCC2)c2nc(-c3cccc(F)c3)nc(C(N)=O)c21,-1,0,5,-2,0
Cc1ccc(/C=C/C2=NN(C)C(=O)CC2)cc1,30*,0,-27,-3,0
Cc1ccc(S(=O)(=O)Nc2cc(-c3ccccc3)nn2C)cc1,1,1,9,-2,0
